# Source: PubChem BioAssay AID1456 (Vanderbilt High Throughput Screening Facility, 2008)
# Out of some 190,000 compounds screened, about 4,100 (2.2%) were called active.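 The calls were made as follows: active = thallium flux slope and its plate-corrected score both differing from the plate sample mean at a set confidence after two filtering rounds, in either direction; inactive = the rest.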 This excerpt belongs to a sample that is enriched for actives.
# Target: Solute carrier family 12 member 5 (Homo sapiens) (UniProt Q9H2X9)
# Sequence (Q9H2X9 whole entry, looked up): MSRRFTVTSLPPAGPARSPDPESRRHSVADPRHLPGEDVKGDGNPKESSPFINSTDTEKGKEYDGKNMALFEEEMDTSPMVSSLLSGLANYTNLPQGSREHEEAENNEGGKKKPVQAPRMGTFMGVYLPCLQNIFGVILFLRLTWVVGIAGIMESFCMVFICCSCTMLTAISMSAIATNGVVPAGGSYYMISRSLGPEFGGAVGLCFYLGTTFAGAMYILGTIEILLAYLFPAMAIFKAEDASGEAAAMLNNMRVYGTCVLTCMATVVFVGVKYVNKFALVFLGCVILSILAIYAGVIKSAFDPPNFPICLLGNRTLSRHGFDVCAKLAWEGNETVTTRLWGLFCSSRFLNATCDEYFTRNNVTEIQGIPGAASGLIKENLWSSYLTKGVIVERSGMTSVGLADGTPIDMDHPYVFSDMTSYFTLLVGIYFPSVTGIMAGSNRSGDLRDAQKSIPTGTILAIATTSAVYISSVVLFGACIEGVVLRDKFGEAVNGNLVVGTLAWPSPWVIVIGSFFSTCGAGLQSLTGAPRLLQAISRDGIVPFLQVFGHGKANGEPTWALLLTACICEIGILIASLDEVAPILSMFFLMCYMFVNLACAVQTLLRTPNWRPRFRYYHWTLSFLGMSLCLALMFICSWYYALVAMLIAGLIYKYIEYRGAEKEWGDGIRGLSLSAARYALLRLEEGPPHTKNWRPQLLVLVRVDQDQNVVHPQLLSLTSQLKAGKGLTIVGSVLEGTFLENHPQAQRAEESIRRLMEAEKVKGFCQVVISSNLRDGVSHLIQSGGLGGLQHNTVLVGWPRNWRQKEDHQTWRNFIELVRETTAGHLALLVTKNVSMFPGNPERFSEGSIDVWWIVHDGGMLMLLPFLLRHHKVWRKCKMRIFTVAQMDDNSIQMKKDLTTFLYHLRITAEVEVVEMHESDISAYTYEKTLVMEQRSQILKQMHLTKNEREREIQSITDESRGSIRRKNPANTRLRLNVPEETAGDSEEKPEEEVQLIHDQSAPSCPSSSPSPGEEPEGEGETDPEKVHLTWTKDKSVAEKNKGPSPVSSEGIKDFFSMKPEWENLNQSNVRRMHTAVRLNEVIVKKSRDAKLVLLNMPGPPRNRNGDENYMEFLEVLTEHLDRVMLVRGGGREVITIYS
# Assay: modulation of human KCC2 ion transport – cell-based, HEK293 KCC2, FluoZin-2 fluorescence, MLSMR, primary screen (AID 1456);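 also: slope of fluorescence scaled to starting intensity during 10 to 20 s after thallium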
# Settings: KCC2 cells, thallium flux FluoZin-2 fluorescence; at 10 µM
row,Compound,B-score of Tl+ flux slope (higher = more flux/activation; lower = inhibition)
1,Cc1ccc(N=Nc2c(C)[nH]n(-c3ccccc3)c2=O)cc1,3.14 (inactive)
2,CCCc1cc(-c2n[nH]c(=S)n2Cc2ccccc2)cs1,4.54 (active)
3,C#CCNC(=O)C1=C[C@@H](c2ccccc2)[C@H](CCCO)[C@@H](OCC)O1,0.698 (inactive)
4,S=C(Cc1ccc(Cl)cc1)N1CCOCC1,0.203 (inactive)
5,COc1cccc2sc(Nc3nc(C)c(C(C)=O)s3)nc12,16.2 (active)
6,O=S(=O)(NC(=S)Nc1ccccc1)c1ccc(F)cc1,0.866 (inactive)
7,Cc1nc(C(=O)N2CCCC(C(=O)c3ccc(Cl)cc3)C2)cs1 (centres undefined),-0.00258 (inactive)
8,COc1ccc(-c2nc(CS(=O)CC(=O)N3CCc4ccccc4C3)c(C)o2)cc1 (centres undefined),-6.3 (active)
9,C=CCNC(=S)N/N=C/c1ccc(C)s1,14 (active)
10,CN(C(=O)CCn1c(=S)oc2ccccc21)C1CCCCC1,0.00441 (inactive)
11,O=C(O)c1cccnc1Sc1ncnc2sc3c(c12)CCC3,2.47 (inactive)
12,CCOC(=O)c1ccccc1N1C(=O)C2Sc3[nH]c(=O)sc3C(/C=C/c3ccccc3)C2C1=O (centres undefined),-6.82 (active)
13,O=C(CN1CCN(C/C=C/c2ccccc2)CC1)Nc1ccc(F)cc1F,0.952 (inactive)
14,COc1cc(/C=N/n2c(C)n[nH]c2=S)ccc1OCc1ccccc1,0.899 (inactive)
15,O=C(C1=C(O)C(=O)N(CCOCCO)C1c1ccccn1)c1cccs1 (centres undefined),0.0733 (inactive)
16,COc1ccc(/C=C/C(=O)Nc2ccc(C)cc2)cc1S(=O)(=O)N1CCOCC1,0.752 (inactive)
17,COc1ccc(N2CCC(CNC(=S)Nc3c(C)cccc3C)C2)cc1 (centres undefined),-0.00939 (inactive)
18,O=S(=O)(c1ccc(Cl)cc1)N1CCCN(c2ccc(C(F)(F)F)cn2)CC1,-0.0306 (inactive)
19,Cn1nc(C(F)(F)F)cc1C(=O)O,1.56 (inactive)
20,Cc1cc(NC(=O)CN2CCCC(C)C2)n(-c2nc3ccccc3s2)n1 (centres undefined),0.312 (inactive)
21,CCOC(=O)N1CCN(CC(=O)Nc2cc(C)nn2-c2nc3ccccc3s2)CC1,-0.634 (inactive)
22,C/C(=N\NC(=O)c1cccnc1)c1ccc(-n2ccnc2)cc1,0.898 (inactive)
23,CCc1ccc2nc3sc(C(=O)Nc4nnc(CC)s4)c(N)c3cc2c1,-4.25 (active)
24,CC1(C)CCSC(/C=C/c2ccccc2)=N1,-1.21 (inactive)
25,COC(=O)c1sccc1NC(=O)c1cc(OC)c(OC)c(OC)c1,-5.91 (active)

row,Compound,B-score of Tl+ flux slope (higher = more flux/activation; lower = inhibition)
1,CCCc1cc(-c2n[nH]c(=S)n2CC)c2ccccc2n1,-0.942 (inactive)
2,COc1ccc(CC(=O)NCC(=O)N/N=C/c2cc(Br)ccc2OC)cc1,-1.94 (inactive)
3,S=C(NCCc1ccccc1)Nc1ccccc1,-0.293 (inactive)
4,CSc1ccc(CCNC(=O)C2CCN(c3nnc(-n4cccc4)s3)CC2)cc1,0.348 (inactive)
5,N#CCCCn1c(O)c(N=NC(=O)C(O)c2ccccc2)c2ccccc21 (centres undefined),-0.218 (inactive)
6,Cc1cccc(N(C)C(=O)c2cc3c(=O)[nH]c4ccc(C)cc4c3s2)c1,0.185 (inactive)
7,CC(=O)OCCOCn1cnn2c(=O)c(Br)c(C)nc12,0.438 (inactive)
8,Cc1cccc(NC(=O)/C(=C\c2ccco2)NC(=O)c2ccccc2)c1,0.0694 (inactive)
9,CCN(CC)CCCSc1nc2ccccc2s1,-0.568 (inactive)
10,O=C(Nc1ccc(S(=O)(=O)N2CCOCC2)cc1)c1ccc2ncsc2c1,0.51 (inactive)
11,COc1ccc(Cn2c(O)c(/C=C3/C=CC=N3)c(=O)[nH]c2=O)cc1,-0.723 (inactive)
12,COC(=O)CNC(=O)c1ccccc1[N+](=O)[O-],0.532 (inactive)
13,O=C(Nc1nc(-c2ccncc2)cs1)C1COc2ccccc2O1 (centres undefined),-0.139 (inactive)
14,CCCNc1ncnc2sc(C)c(C)c12,-0.897 (inactive)
15,COc1ccc(N2C(=O)c3ccccc3NC2c2ccc(OC)c(CN3CCOCC3)c2)cc1 (centres undefined),-0.152 (inactive)
16,Cc1ccc(C(=O)N/N=C\c2cc(Br)c(Br)o2)cn1,1.86 (inactive)
17,Clc1cccc(N=C2NN=C(c3ccc4c(c3)OCCO4)CS2)c1,1.95 (inactive)
18,COCCNc1nc(-n2nc(C)cc2C)nc2sc3c(c12)CCCC3,-4.01 (active)
19,CS(=O)(=O)c1sc(C(=O)NC(=S)Nc2ccc(OC(F)(F)F)cc2)c2c1C=CCC2,6.79 (active)
20,O=C(Nc1nnc(-c2ccc(Cl)cc2)o1)c1ccccc1Br,35.2 (active)
21,Cc1nc(SCc2ccc(F)cc2)c([N+](=O)[O-])[nH]1,-4.77 (active)
22,Cc1cc2[nH]ncc2cc1NC(=S)NC(=O)c1ccccc1,0.179 (inactive)
23,CN(C)S(=O)(=O)c1ccc(C(=O)NCC(C)(C)N2CCOCC2)cc1,-0.162 (inactive)
24,CC(=O)N1N=C(c2ccncc2)OC1(Cc1ccccc1)Cc1ccccc1,-0.683 (inactive)
25,CC(=O)Nc1ccc(C(=O)/C=C/c2ccc[nH]2)cc1,0.0206 (inactive)

row,Compound,B-score of Tl+ flux slope (higher = more flux/activation; lower = inhibition)
1,COC(=O)C1=C(N)Oc2cc(C)[nH]c(=O)c2C1c1ccc(Cl)cc1 (centres undefined),-2.12 (inactive)
2,CCn1c(-c2ccncc2)n[nH]c1=S,-0.798 (inactive)
3,CCOC(=O)c1ccc(NC(=O)CSc2ncccn2)cc1,1.85 (inactive)
4,Cc1ccc(S(=O)(=O)/N=C(/NC(=S)Nc2c(C)n(C)n(-c3ccccc3)c2=O)c2ccccc2)cc1,-0.219 (inactive)
5,O=C(CSc1nnc(-c2cccs2)n1Cc1ccccc1)N1CCc2ccccc2C1,-5.7 (active)
6,C=CCNC(=S)NNC(=O)c1ccc(Br)o1,0.645 (inactive)
7,CCN(CC)C(=O)CS(=O)CC(=O)Nc1cc(OCCOC)c(Cl)cc1Cl (centres undefined),-0.00564 (inactive)
8,NCCCCCC(=O)N/N=C/c1ccc2nccnc2c1,1.4 (inactive)
9,COc1cccc(-c2nnc(NC(=O)c3ccc(S(=O)(=O)N(CC(C)C)CC(C)C)cc3)o2)c1,18.6 (active)
10,COc1cc(CN2CCN(Cc3ccc(C)cc3)CC2)c([N+](=O)[O-])cc1OC,-0.767 (inactive)
11,Nc1nc(NCC2CCCO2)nc(Nc2ccccc2F)c1[N+](=O)[O-] (centres undefined),0.249 (inactive)
12,Cc1cc(C)c2cc(CN(Cc3cccs3)Cc3nnnn3CC3CCCO3)c(=O)[nH]c2c1 (centres undefined),-3.73 (active)
13,O=[N+]([O-])c1cc([N+](=O)[O-])c2cccnc2c1O,-1.12 (inactive)
14,COC(=O)CNc1nc(Cl)nc(N2CCC(C)CC2)n1,0.436 (inactive)
15,Cc1ccc(-c2noc(CN3CCN(Cc4ccccc4)CC3)n2)cc1,-2.45 (active)
16,O=C(Nc1ccccc1)Nc1ccc(C(F)(F)F)cn1,0.765 (inactive)
17,CCOC(=O)N1CCN(c2c(NCCN3CCN(c4ccccc4F)CC3)c(=O)c2=O)CC1,0.85 (inactive)
18,COc1ccc(/C=N/n2nnnc2N)cc1OC,0.513 (inactive)
19,CCOc1ccc(NC(=O)CN(C)CC(=O)Nc2cccc(Cl)c2C)cc1OCC,-5.58 (active)
20,CCOc1cccc(/C=N/NC(=S)NCCN2CCOCC2)c1O,-0.223 (inactive)
21,CC(C)(C)OC(=O)NCCCCCC(=O)N/N=C/c1coc2ccccc2c1=O,-2.19 (inactive)
22,CCOc1ccc(C2NC(=S)NC3=C2CCc2ccccc23)cc1 (centres undefined),0.359 (inactive)
23,CNC(=S)NNC(=O)c1ccc(N(C)C)cc1,0.736 (inactive)
24,O=C1/C(=C\c2ccsc2)NC(=S)N1c1ccccc1,11.5 (active)
25,Oc1ccc2ccccc2c1N=Nc1nccs1,111 (active)

row,Compound,B-score of Tl+ flux slope (higher = more flux/activation; lower = inhibition)
1,O=C(CN1C(=O)/C(=C/c2ccccc2F)Sc2ccccc21)NCc1cccnc1,-1.86 (inactive)
2,COc1ccccc1NC(=O)c1cc(Cl)nc2ccccc12,0.201 (inactive)
3,CCOc1ccc(NC(=O)CN(C)CC(=O)NC(C)c2ccccc2)cc1OCC (centres undefined),-0.692 (inactive)
4,O=C(O)c1ccc(NC(=O)c2cn(-c3ccccc3)nc2-c2ccc(Cl)cc2)cc1,-0.953 (inactive)
5,O=C(Nc1ccn(Cc2ccccc2)n1)c1n[nH]c([N+](=O)[O-])c1Cl,-5.21 (inactive)
6,COc1ccccc1-n1cn[nH]c1=S,0.0347 (inactive)
7,O=C(c1ccc(=O)oc1)N1CCC(C(O)(c2ccccc2)c2ccccc2)CC1,-0.673 (inactive)
8,COc1ccc(N(Cc2ccccc2)S(=O)(=O)c2cccc(C(=O)O)c2)cc1,-1.07 (inactive)
9,COc1cc(/C=C2/C(=O)ON=C2C)ccc1OCc1cccc(F)c1,0.0292 (inactive)
10,Cc1ccc(Cl)cc1-c1ccc(/C=N/n2cnnc2)o1,0.473 (inactive)
11,CCn1c(SCC(=O)N/N=C/c2ccncc2)nc2ccccc21,-0.7 (inactive)
12,CSc1ncnc2sc(C)c(C)c12,8.38 (active)
13,O=C(COC(=O)CNC(=O)c1ccco1)Nc1ccc(F)cc1,0.652 (inactive)
14,Cc1ccc(Nc2nnc(SCC(=O)c3cc4ccccc4o3)s2)cc1C,-8.65 (active)
15,CC(CC(=O)N1CCN(c2ccccc2)CC1)c1ccccc1 (centres undefined),-0.358 (inactive)
16,CCC(O)CNc1nc(-n2nc(C)cc2C)nc2sc3c(c12)CC(C)(C)OC3 (centres undefined),-1.67 (inactive)
17,CCOC(=O)c1nnn2c1nc(N1CCN(c3ccccc3)CC1)c1ccccc12,-2.78 (inactive)
18,COc1cc([N+](=O)[O-])ccc1NC(=S)N1CCN(c2ccccn2)CC1,-1.11 (inactive)
19,CCOC(=O)C(C)n1cnc2sc(C)c(C)c2c1=O (centres undefined),0.498 (inactive)
20,O=[N+]([O-])c1ccc(N=Cc2c(O)ccc3ccccc23)cc1,-0.766 (inactive)
21,CSCCC(Nc1nc2ccccc2s1)C(=O)O (centres undefined),0.0417 (inactive)
22,CCOC(=O)c1cn[nH]c1NC(=S)Nc1ccccc1,0.559 (inactive)
23,COc1ccc(NC(=O)c2ccccc2[N+](=O)[O-])cc1OC,4.22 (active)
24,Cc1onc(-c2ccccc2)c1C(=O)N=C(N)c1ccc(Cl)cc1,1.42 (inactive)
